Source: the supplement of paper PMC3334620
Over roughly 33,000 sequences, “E-score (-0.5 to 0.5)” has its median near -0.013; the highest 2% begin near 0.3. This is one part of a sample in which the highest values are shown more often than they occur.

Molecular target: T1, Msn1 (UniProt P22148)
T1 sequence: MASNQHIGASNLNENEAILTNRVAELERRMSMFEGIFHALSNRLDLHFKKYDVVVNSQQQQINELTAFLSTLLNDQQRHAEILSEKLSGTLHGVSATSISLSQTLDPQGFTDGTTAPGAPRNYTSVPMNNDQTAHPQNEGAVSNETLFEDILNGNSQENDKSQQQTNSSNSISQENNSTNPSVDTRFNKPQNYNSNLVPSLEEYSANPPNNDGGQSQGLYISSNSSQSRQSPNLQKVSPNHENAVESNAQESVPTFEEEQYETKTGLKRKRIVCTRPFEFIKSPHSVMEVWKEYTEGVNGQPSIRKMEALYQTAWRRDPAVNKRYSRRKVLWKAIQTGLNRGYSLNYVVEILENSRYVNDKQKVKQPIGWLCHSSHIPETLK
Assay: PBM E-score (8-mer binding enrichment) (E-score (-0.5 to 0.5)); higher = stronger / more preferred TF binding
Settings: protein concentration: 200 nM; construct: GST-full length
Description: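 Universal 'all 10-mer' protein binding microarrays (Agilent AMADID 015681) probed with GST-tagged S. cerevisiae TFs (full-length or DBD) made by in vitro transcription/translation (PURExpress), about 100-200 nM. Bound TF was detected with fluorescent anti-GST. Each ungapped 8-mer (which stands for itself and its reverse complement) is scored by the PBM enrichment score (E-score), a modified Wilcoxon-Mann-Whitney statistic from -0.5 to +0.5, computed with the Universal PBM Analysis Suite. Scale: above 0.35 generally sequence-specific binding.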

| Sequence | PBM E-score |
| --- | --- |
| CAGGGACA | 0.47 |
| AAGTCCTC | 0.244 |
| ATATGTTA | -0.0436 |
| GTGCGGGA | -0.0606 |
| AGGATACG | -0.105 |
| CCAAGAAG | -0.0807 |
| GTTAAGAA | -0.0961 |
| AGAGGCAA | -0.0984 |
| GGGACATA | 0.488 |
| CATGTCGC | 0.237 |
| ATATGGAG | 0.12 |
| GGGGGACA | 0.287 |
| ATATTAAT | 0.243 |
| CACCCGTA | -0.0199 |
| ACAAATTC | 0.306 |
| GAAGTAGC | -0.206 |
| GCCGGTCC | -0.233 |
| ATGGGATG | -0.177 |
| GTTTAGCA | 0.0757 |
| TACATGGA | 0.193 |
| CGTCTAAA | -0.0424 |
| ATCGCAAC | -0.0713 |
| GAACAATA | 0.144 |
| TGAGTGAA | -0.115 |
| CTCAGACA | 0.317 |
| GGAAGACA | 0.251 |

| Sequence | PBM E-score |
| --- | --- |
| CCAATGTC | 0.328 |
| CAGATGTC | 0.347 |
| AAGGACGG | -0.145 |
| GAAGGCTC | -0.291 |
| CATTGCAC | 0.0641 |
| AGCGGACT | -0.229 |
| ATTAGGAC | 0.37 |
| GATGTCAC | 0.26 |
| CCTCGTTC | -0.202 |
| CCAATAGC | -0.0522 |
| ACTGAACA | 0.0547 |
| CACTTGTA | 0.157 |
| AAGTACAC | 0.192 |
| GTAGTACA | 0.167 |
| ACGTACAT | 0.307 |
| ACACTTGG | -0.0164 |
| CACCCACA | -0.132 |
| AGCCTCCG | -0.213 |
| AAATTAAT | 0.199 |
| CTTCATCA | -0.143 |
| ACCTTCTG | -0.0438 |
| GCACCCGC | -0.163 |
| CGGACCAA | 0.256 |
| AGGACCAG | -0.141 |
| CGGACGGA | -0.00604 |
| AGCAATTG | 0.00301 |

| Sequence | PBM E-score |
| --- | --- |
| ATTTAGAG | 0.0544 |
| CGGACTTA | 0.215 |
| GTCGTCTA | -0.00305 |
| ACAAACTG | 0.158 |
| AAATATAC | 0.0952 |
| GGAGACAC | 0.0421 |
| GACATAAA | 0.44 |
| TGAGGACA | 0.46 |
| CTAGCGCA | -0.153 |
| AGTGTCTG | 0.154 |
| CGGGACAC | 0.376 |
| AAATACCA | -0.0306 |
| CGTTTGTC | 0.44 |
| GTTCGAGA | 0.11 |
| GTCTCAGA | 0.0346 |
| TACAAGTA | 0.0835 |
| ACATGCCT | -0.119 |
| ATTCCTCG | 0.0159 |
| AAGGGGAC | 0.101 |
| GACATGAC | 0.335 |
| GAAAAGTA | 0.167 |
| GTCCGACA | 0.322 |
| AGAAGAGC | -0.0669 |
| GATTGTCA | 0.245 |
| CCTTGTAC | 0.183 |
| TCGACAGA | -0.101 |

| Sequence | PBM E-score |
| --- | --- |
| AATTGGAT | 0.157 |
| GACATGAA | 0.308 |
| ACACAAGC | 0.0155 |
| TAGCGTCA | -0.0365 |
| GCCAAAGC | -0.0464 |
| CAAAACTG | 0.127 |
| GGCAGCGA | -0.245 |
| AGACAAGC | 0.307 |
| GCGGGACA | 0.359 |
| TATGTAAA | 0.0978 |
| GACGTCAA | -0.00044 |
| CTGCTACC | -0.0604 |
| AATTGTAT | 0.155 |
| TATTGTGA | 0.0467 |
| GACTCCCC | -0.207 |
| CCTGTCCC | 0.282 |
| ATACAAAC | 0.125 |
| AGGGACCA | -0.188 |
| TTGTACAA | 0.337 |
| CTCAACGC | -0.267 |
| AATGGACG | 0.185 |
| CAAGGACC | 0.0568 |
| TCACCCCA | 0.108 |
| ACAAACAG | 0.276 |
| CACTAATA | 0.0713 |
| AAGAGGGT | -0.12 |

| Sequence | PBM E-score |
| --- | --- |
| AGGACGTC | 0.177 |
| AGTCGGAG | -0.189 |
| AAGCGCTA | -0.0275 |
| ATTGTCCC | 0.462 |
| AAGGACAT | 0.49 |
| CATTTGTA | 0.36 |
| TAGACACA | 0.163 |
| AATGACAG | 0.151 |
| ACAAAATC | 0.352 |
| AAGTCTAG | -0.107 |
| AGGACTAA | 0.309 |
| ATAGTGGA | 0.0789 |
| CTGGCGTA | -0.252 |
| ACATTTCT | 0.204 |
| AGTCTGAA | 0.029 |
| ATGTACAA | 0.36 |
| TCAACGGA | -0.0103 |
| AAGACTAT | -0.0507 |
| CCATATTA | 0.21 |
| GCCAGTCA | -0.117 |
| CTCCTTAA | -0.0988 |
| ACTGGACC | -0.137 |
| CATGTCAA | 0.236 |
| GCGACAAC | 0.167 |
| CCAGCGCG | -0.158 |
| ATCTTGCA | 0.0688 |

| Sequence | PBM E-score |
| --- | --- |
| ACAGTGCC | 0.063 |
| AAGTGTCT | 0.257 |
| CACGGACG | 0.175 |
| GCAGGACA | 0.47 |
| ATCATGTC | 0.278 |
| GGCGAAAA | 0.24 |
| GACAAGCC | 0.318 |
| GGGACCAC | -0.255 |
| ACGGGACC | -0.247 |
| CGATTAAA | 0.0941 |
| AAGTACAG | 0.0535 |
| AGATTAAA | 0.309 |
| ATTGTTTG | 0.202 |
| GGTCAAAC | 0.114 |
| CCCTCTAC | -0.204 |
| GAGCCTTA | -0.168 |
| CGTTACTC | -0.115 |
| CAACCATG | 0.0589 |
| CTGTCTCA | 0.087 |
| CGACATTC | 0.332 |
| AAGCGCTT | 0.312 |
| GCTTTAGA | -0.0753 |
| AAATGACA | 0.278 |
| CCATGTCC | 0.434 |
| GCAGCCCA | -0.0983 |
| CCATATCA | 0.0259 |

| Sequence | PBM E-score |
| --- | --- |
| ATTTATAA | 0.322 |
| CGCGACAA | 0.304 |
| CCATTTCA | -0.106 |
| ATGTCGAG | 0.162 |
| AGATTGTC | 0.369 |
| GCGGTCAC | -0.172 |
| AAGTCCCG | 0.283 |
| CGGGACCA | -0.152 |
| CCAGCATC | -0.148 |
| CATAAAAA | 0.181 |
| GCTACCGA | -0.00569 |
| CGGTCGCA | -0.0568 |
| CGCATGTC | 0.426 |
| CTTGTCGC | 0.166 |
| CACGGACA | 0.455 |
| AGTTGTGA | 0.137 |
| CGCGTGTA | 0.114 |
| CCGAACGC | 0.158 |
| ATAAAATG | 0.341 |
| CCGTCCTA | -0.0332 |
